Results taken from article PMC4081100, “A DNA-binding-site landscape and regulatory network analysis for NAC transcription factors in Arabidopsis thaliana”.

Tests used:
Assay in all cases: universal protein binding microarray (PBM); transcription factors of Arabidopsis thaliana; high values mean tight binding
GST-ANAC092(1-176) = biological target: T1, GST-ANAC092(1-176) (Arabidopsis thaliana, UniProt Q9FKA0 1-176); settings: protein: recombinant; tags: GST; chain copies: 2; dsDNA, one strand shown
T1 sequence: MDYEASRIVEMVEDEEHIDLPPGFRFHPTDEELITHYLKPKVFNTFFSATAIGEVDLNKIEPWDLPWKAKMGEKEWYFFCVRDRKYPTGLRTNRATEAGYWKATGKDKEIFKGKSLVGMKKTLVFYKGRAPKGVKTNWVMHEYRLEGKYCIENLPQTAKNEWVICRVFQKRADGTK
How it was run: (§1)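 For zinc-finger proteins, zinc acetate was added while GST-tagged NAC-domain, full-length or DNA-binding-domain proteins were induced in cells. Purification used glutathione–Sepharose 4B, and quantification used A280 or anti-GST western blot. Custom all-10-mer Agilent 4 × 180K arrays, made double-stranded by primer extension, each received a protein at 200 to 500 nM final in duplicate. Scoring covered gapped and ungapped 8-mers, with binding given as the normalised enrichment score (E-score).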

GST-NTL6(1-168) = GST-NTL6(1-168) (Arabidopsis thaliana, UniProt Q9SCK6 1-168); settings: protein: recombinant; tags: GST; chain copies: 2; dsDNA, one strand shown
How it was run: as §1

GST-ANAC019 NAC domain = biological target: T2, GST-ANAC019 NAC domain (Arabidopsis thaliana, UniProt Q9C932 14-162); settings: protein: recombinant; tags: GST; chain copies: 2; dsDNA, one strand shown
T2 sequence: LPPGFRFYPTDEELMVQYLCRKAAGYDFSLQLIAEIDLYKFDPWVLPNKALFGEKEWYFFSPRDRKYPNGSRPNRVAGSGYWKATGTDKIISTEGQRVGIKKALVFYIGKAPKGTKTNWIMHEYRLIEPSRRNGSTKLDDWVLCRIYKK
How it was run: as §1

GST-ANAC055(1-171) = biological target: T3, GST-ANAC055(1-171) (Arabidopsis thaliana, UniProt Q9LDY8 1-171); settings: protein: recombinant; tags: GST; chain copies: 2; dsDNA, one strand shown
T3 sequence: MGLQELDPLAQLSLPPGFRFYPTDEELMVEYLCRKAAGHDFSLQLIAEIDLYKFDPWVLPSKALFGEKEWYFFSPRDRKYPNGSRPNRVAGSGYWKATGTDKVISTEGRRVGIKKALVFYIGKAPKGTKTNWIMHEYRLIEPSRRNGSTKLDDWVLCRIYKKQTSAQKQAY
How it was run: as §1

GST-ATAF1 NAC domain = biological target: T4, GST-ATAF1 NAC domain (Arabidopsis thaliana, UniProt Q39013 7-158); settings: protein: recombinant; tags: GST; chain copies: 2; dsDNA, one strand shown
T4 sequence: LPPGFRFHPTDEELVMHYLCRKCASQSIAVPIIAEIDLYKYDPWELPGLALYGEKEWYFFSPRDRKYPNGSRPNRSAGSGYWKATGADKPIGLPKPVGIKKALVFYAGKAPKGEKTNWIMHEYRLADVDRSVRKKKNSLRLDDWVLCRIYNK
How it was run: as §1

[1] = biological target: T5, GST-ANAC092(1-285) full length (Arabidopsis thaliana, UniProt Q9FKA0 1-285); settings: protein: recombinant; tags: GST; chain copies: 2; dsDNA, one strand shown
T5 sequence: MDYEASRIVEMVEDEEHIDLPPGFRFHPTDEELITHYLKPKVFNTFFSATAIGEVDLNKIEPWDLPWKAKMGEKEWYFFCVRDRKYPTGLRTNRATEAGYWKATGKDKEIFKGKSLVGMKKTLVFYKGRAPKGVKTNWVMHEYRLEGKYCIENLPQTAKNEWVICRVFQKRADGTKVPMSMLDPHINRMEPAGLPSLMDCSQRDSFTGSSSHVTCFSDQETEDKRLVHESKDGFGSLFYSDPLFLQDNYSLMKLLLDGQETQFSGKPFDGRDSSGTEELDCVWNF
How it was run: as §1

GST-NAP(1-166) = biological target: T6, GST-NAP(1-166) (Arabidopsis thaliana, UniProt O49255 1-166); settings: protein: recombinant; tags: GST; chain copies: 2; dsDNA, one strand shown
T6 sequence: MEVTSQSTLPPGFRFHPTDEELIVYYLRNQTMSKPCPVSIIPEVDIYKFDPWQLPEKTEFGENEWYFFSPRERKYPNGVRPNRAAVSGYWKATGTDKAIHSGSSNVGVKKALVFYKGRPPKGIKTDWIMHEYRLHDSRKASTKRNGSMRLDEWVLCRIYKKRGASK
How it was run: as §1

GST-NST2(1-184) = biological target: T7, GST-NST2(1-184) (Arabidopsis thaliana, UniProt Q9M274 1-184); settings: protein: recombinant; tags: GST; chain copies: 2; dsDNA, one strand shown
T7 sequence: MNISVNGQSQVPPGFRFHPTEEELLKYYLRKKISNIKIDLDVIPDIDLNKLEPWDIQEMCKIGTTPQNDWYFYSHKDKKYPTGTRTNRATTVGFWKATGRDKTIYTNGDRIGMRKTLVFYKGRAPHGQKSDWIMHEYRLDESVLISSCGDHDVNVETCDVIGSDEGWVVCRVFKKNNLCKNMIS
How it was run: as §1

GST-SND1(1-203) = biological target: T8, GST-SND1(1-203) (Arabidopsis thaliana, UniProt Q9LPI7 1-203); settings: protein: recombinant; tags: GST; chain copies: 2; dsDNA, one strand shown
T8 sequence: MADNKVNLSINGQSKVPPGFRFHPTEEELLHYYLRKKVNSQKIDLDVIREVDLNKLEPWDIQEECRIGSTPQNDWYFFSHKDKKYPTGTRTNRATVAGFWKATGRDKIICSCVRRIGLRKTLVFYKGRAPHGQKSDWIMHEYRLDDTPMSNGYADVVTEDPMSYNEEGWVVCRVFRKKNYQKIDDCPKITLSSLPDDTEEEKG
How it was run: as §1

GST-VND3 NAC domain = biological target: T9, GST-VND3 NAC domain (Arabidopsis thaliana, UniProt Q9FH59 12-162); settings: protein: recombinant; tags: GST; chain copies: 2; dsDNA, one strand shown
T9 sequence: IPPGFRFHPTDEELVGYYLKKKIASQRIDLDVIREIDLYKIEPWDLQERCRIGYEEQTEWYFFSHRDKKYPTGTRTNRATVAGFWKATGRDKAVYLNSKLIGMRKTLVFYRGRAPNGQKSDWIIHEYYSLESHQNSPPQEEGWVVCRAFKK
How it was run: as §1

GST-VND7 NAC domain = biological target: T10, GST-VND7 NAC domain (Arabidopsis thaliana, UniProt Q9C8W9 9-158); settings: protein: recombinant; tags: GST; chain copies: 2; dsDNA, one strand shown
T10 sequence: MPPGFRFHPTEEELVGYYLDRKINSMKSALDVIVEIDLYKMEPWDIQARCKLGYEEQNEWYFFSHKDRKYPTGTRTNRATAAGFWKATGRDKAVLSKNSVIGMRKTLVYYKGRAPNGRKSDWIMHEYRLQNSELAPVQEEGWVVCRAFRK
How it was run: as §1

GST-WRKY1(266-371) = GST-WRKY1(266-371) (Arabidopsis thaliana, UniProt Q9SI37 266-371); settings: protein: recombinant; tags: GST; dsDNA, one strand shown
How it was run: as §1

GST-NTL8 NAC domain = biological target: T11, GST-NTL8 NAC domain (Arabidopsis thaliana, UniProt Q9XIN7 14-156); settings: protein: recombinant; tags: GST; chain copies: 2; dsDNA, one strand shown
T11 sequence: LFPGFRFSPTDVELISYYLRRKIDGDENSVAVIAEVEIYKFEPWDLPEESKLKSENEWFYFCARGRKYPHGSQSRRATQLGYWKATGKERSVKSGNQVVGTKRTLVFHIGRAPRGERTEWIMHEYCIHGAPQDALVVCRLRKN
How it was run: as §1

Sequence of GST-WRKY1(266-371) (Q9SI37 266-371): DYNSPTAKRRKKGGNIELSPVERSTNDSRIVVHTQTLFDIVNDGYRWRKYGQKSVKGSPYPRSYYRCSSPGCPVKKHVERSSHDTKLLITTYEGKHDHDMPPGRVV
Sequence of GST-NTL6(1-168) (Q9SCK6 1-168): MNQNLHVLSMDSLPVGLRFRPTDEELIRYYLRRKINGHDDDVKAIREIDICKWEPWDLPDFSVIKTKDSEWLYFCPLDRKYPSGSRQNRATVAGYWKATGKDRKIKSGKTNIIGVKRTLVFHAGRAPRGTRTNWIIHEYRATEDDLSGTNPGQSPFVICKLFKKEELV

Row | Sequence | binding signal (GST-ANAC092(1-176)) | binding signal (GST-NTL6(1-168)) | binding signal (GST-ANAC019 NAC domain) | binding signal (GST-ANAC055(1-171)) | binding signal (GST-ATAF1 NAC domain) | binding signal [1] | binding signal (GST-NAP(1-166)) | binding signal (GST-NST2(1-184)) | binding signal (GST-SND1(1-203)) | binding signal (GST-VND3 NAC domain) | binding signal (GST-VND7 NAC domain) | binding signal (GST-WRKY1(266-371)) | binding signal (GST-NTL8 NAC domain)
1 | ATGCGTAC | 0.362 E-score | 0.0817 E-score | 0.191 E-score | 0.17 E-score | 0.229 E-score | 0.414 E-score | 0.237 E-score | 0.192 E-score | 0.292 E-score | 0.235 E-score | 0.21 E-score | 0.0545 E-score | 
2 | ACGCAAGA | 0.449 E-score | 0.116 E-score | 0.243 E-score | 0.264 E-score | 0.156 E-score | 0.456 E-score | 0.285 E-score | 0.315 E-score | 0.405 E-score | 0.252 E-score | 0.194 E-score | 0.123 E-score | 0.128 E-score
3 | ACTAAGTA | 0.177 E-score | 0.429 E-score | 0.19 E-score | 0.216 E-score | 0.192 E-score | 0.126 E-score | 0.125 E-score | 0.252 E-score | 0.258 E-score | 0.279 E-score | 0.218 E-score | 0.0999 E-score | 0.116 E-score
4 | TTACGTAA | 0.476 E-score | 0.171 E-score | 0.479 E-score | 0.478 E-score | 0.465 E-score | 0.469 E-score | 0.484 E-score | 0.433 E-score | 0.484 E-score | 0.483 E-score | 0.481 E-score | 0.0521 E-score | 0.411 E-score
5 | AAAAGTCA | 0.142 E-score | 0.1 E-score | 0.185 E-score | 0.157 E-score | 0.241 E-score | 0.241 E-score | 0.08 E-score | 0.274 E-score | 0.257 E-score | 0.13 E-score | 0.122 E-score | 0.461 E-score | 0.128 E-score
6 | TTACGGAA | 0.266 E-score | 0.151 E-score | 0.455 E-score | 0.402 E-score | 0.404 E-score | 0.354 E-score | 0.413 E-score | 0.199 E-score | 0.405 E-score | 0.442 E-score | 0.391 E-score | 0.126 E-score | 0.128 E-score
7 | TCACGCAA | 0.488 E-score | 0.0728 E-score | 0.467 E-score | 0.398 E-score | 0.336 E-score | 0.488 E-score | 0.433 E-score | 0.396 E-score | 0.473 E-score | 0.448 E-score | 0.462 E-score | 0.0966 E-score | 0.177 E-score
8 | GATACGTA | 0.381 E-score | 0.0687 E-score | 0.428 E-score | 0.415 E-score | 0.341 E-score | 0.385 E-score | 0.458 E-score | 0.253 E-score | 0.257 E-score | 0.405 E-score | 0.424 E-score | 0.0663 E-score | 
9 | CACGAAAG | 0.407 E-score | 0.109 E-score | 0.25 E-score | 0.216 E-score | 0.133 E-score | 0.411 E-score | 0.17 E-score | 0.189 E-score | 0.184 E-score | 0.191 E-score | 0.132 E-score | 0.0838 E-score | 0.121 E-score
10 | AATGCGTG | 0.434 E-score | 0.147 E-score | 0.324 E-score | 0.227 E-score | 0.271 E-score | 0.44 E-score | 0.227 E-score | 0.243 E-score | 0.288 E-score | 0.286 E-score | 0.254 E-score | 0.087 E-score | 
11 | ACACGCAA | 0.498 E-score | 0.0863 E-score | 0.484 E-score | 0.473 E-score | 0.439 E-score | 0.498 E-score | 0.487 E-score | 0.47 E-score | 0.477 E-score | 0.477 E-score | 0.482 E-score | 0.172 E-score | 0.218 E-score
12 | ACGTCAAA | 0.333 E-score | 0.0817 E-score | 0.262 E-score | 0.245 E-score | 0.176 E-score | 0.372 E-score | 0.194 E-score | 0.261 E-score | 0.361 E-score | 0.252 E-score | 0.25 E-score | 0.421 E-score | 
